A number with no mark means an inactive call. Activity calls are given as the source filed them. Cut-off read from the data, not from the text of the source: active = fold change mostly below about -2 (no sharp cut-off); inactive = mostly above about -1.8.

The test in a line: TERT promoter activity modulators, primary screen, cell-based, luciferase reporter, human (AID 1259240). Conditions: A2780 TERT promoter luciferase reporter, 16 h; at 20 µM, fold versus average of vehicle-only wells.
Regarding `Cc1nnc2ccc(N3CCC(C)CC3)nn12`, the fold change is 1.03. As to `CCOC(=O)N1CCC(Nc2c(N3CCN(c4ccccc4F)CC3)c(=O)c2=O)CC1`, the fold change was -1.13.

For `COc1cccc(CNc2nc3ccccc3n3cnnc23)c1`, the fold change was 1.12.

Consider `O=C(Cn1c(=O)n(CC(=O)NC2CCCC2)c(=O)c2ccccc21)Nc1cccc(F)c1`, for which the fold change was 1.16. As for `COC(=O)c1cccnc1-n1c(=O)c2cccnc2n(Cc2ccc(C#N)cc2)c1=O`, the fold change is -1.61.

For the compound `CC(C)n1cnc2cc(NCc3ccccn3)ccc21`, the fold change is -1.44. For `COc1cc(OC)cc(-c2cc(N)n(S(=O)(=O)Cc3ccccc3)n2)c1`, the fold change is 1.16.

For `COc1cccc(-c2cc(N)n(S(=O)(=O)c3cccc4nsnc34)n2)c1`, the fold change is 1.15.

Regarding `Cn1c(SCC(=O)Nc2ccc(F)cc2)nnc1-c1c[nH]c2ccccc12`, the result was inactive. With `COc1cc(C(=O)Nc2ccc3oc(-c4ccncc4)nc3c2)cc(OC)c1OC`, the fold change is -1.49. For `Cn1c(=O)c(=O)n(C)c2cc(S(=O)(=O)N3CCCC3C(=O)Nc3nccs3)ccc21` (stereo not given), the fold change is 1.15. Regarding `NC(=O)c1c(NC(=O)c2csc3c2CCCC3)sc2c1CCCC2`, the fold change was -1.89. For the compound `COc1ccc(Nc2ncc(F)c(N3CCOCC3)n2)cc1`, the fold change was -3.37 (active). Still for that read-out and setting: for `O=C1C2CCCCC2C(=O)N1c1nc2nc(-c3ccccc3)cc(=O)n2[nH]1` (stereo not given) the value was 1.17; for `COc1cccc(N=c2oc3c(OC)cccc3cc2S(=O)(=O)c2ccccc2)c1`, -1.92.

Regarding `CCOc1ccc(N2CC(O)=C(c3nc4ccccc4c(=O)[nH]3)C2=N)cc1`, the outcome was inactive. For `CCC(=O)Nc1nc2nc(C(C)(C)C)cc(=O)n2[nH]1`, the fold change is -1.74. With `CN(C)C(=O)Nc1ccc2snnc2c1`, the fold change is 1.12. For `COc1ccc(-c2nc3s/c(=C\c4cc(OC)c(OC)c(OC)c4)c(=O)n3n2)cc1OC`, the fold change is 1.65. On the same count and under the same terms, then `CCOc1cc2c(cc1OCC)C(c1ccc(Cl)c(Cl)c1)CC(=O)N2` (stereo not given), with 1.29. Still for that read-out and setting: then `CC(CC(=O)N1CCN(c2ccc([N+](=O)[O-])cc2)CC1)CC1=NS(=O)(=O)c2ccccc2N1` (stereo not given), with -1.48; and `COc1ccc(-c2c(C)oc3c(CN4CCN(C)CC4)c(O)ccc3c2=O)cc1`, with 1.02; and `O=C(Nc1cccc(F)c1)C1CCCN(S(=O)(=O)c2cnc[nH]2)C1` (stereo not given), with 1.26. On the same count and under the same terms, then `O=C(CC1(CC2=NS(=O)(=O)c3ccccc3N2)CCCC1)NCc1ccccc1`, with -1.27; and `CC1=CC2=NC(=O)/C(=C\c3cc(C)n(-c4ccccc4F)c3C)C(=N)N2O1`, with -1.81. With `O=c1oc2cc(O)ccc2cc1S(=O)(=O)c1ccc(Cl)cc1`, the fold change was -2.04 (active). `O=C(NC1CCCC1)c1ccc(CNc2c(NC3CCCC3)c(=O)c2=O)cc1`: the fold change is 1.06. For `CN(CC(=O)NC1CCCc2ccccc21)S(=O)(=O)c1ccc2c(c1)CCC(=O)N2` (stereo not given), the fold change is 1.18.

For the compound `Cc1ccccc1N1CC(O)(c2ccccc2)[N+]2=C1SCCC2` (stereo not given), the fold change was -1.05. `CCc1cccc(Nc2nc3ccccc3n3nnnc23)c1`: the fold change was -12.7 (active). With `CCOC(=O)c1c(NC(=O)CSc2ncccn2)sc(C(C)=O)c1C`, the fold change is -1.02. On the same count and under the same terms, for `CCc1nc(C)cn1S(=O)(=O)c1cc(C)c(OC)cc1C` the value was -1.15.

For the compound `COCCn1c(C)cc(C(=O)CSc2nnc3c(C)cc4ccccc4n23)c1C`, the fold change was 1.96. Still for that read-out and setting: for `CC(C)OCCCNC(=O)Cc1ccc(NC2=NC3CS(=O)(=O)CC3S2)cc1` (stereo not given) the value was -1.17; for `CS(=O)(=O)N1N=C(c2cccs2)CC1c1ccccc1F` (stereo not given), -1.2.

As for `Cc1ccn2c(NC(=O)CC(C)C)c(-c3ccc(F)cc3)nc2c1`, the fold change was -2.38 (active). `O=c1oc2cc(O)ccc2cc1S(=O)(=O)c1ccccc1`: the fold change was -1.16. On to `Clc1ccc(-c2nnn3c2nc(NCC2CCCO2)c2ccccc23)cc1` (stereo not given), for which the fold change was -1.11. `CCOC(=O)c1c(C)n(C)c2ccc(OCC(O)CN3CCCCC3C)cc12` (stereo not given): the fold change was -2.14 (active). Same read-out and setting: then `CCOc1ccc2nc(NC(=O)CN(C)S(=O)(=O)c3cnc[nH]3)sc2c1`, with 1.35.

These data come from PubChem BioAssay AID1259240 (Keith Lab, Institute of Cancer Science, University of …, 2017).
